Assay outcomes: PubChem, National Center for Advancing Translational Sciences (NCATS)
In the library only some 10% were active in any assay of this set; here they are far more common.
NIH3T3 tox – cytotoxic compounds in NIH 3T3 cells. Potency, µM (highest dose often 96.7 µM), for inactives: at the top dose activity change, negative = cytotoxicity, most hits filed as inhibitors. 4.3% of 94,000 active. NIH 3T3 viability, CellTiter-Glo ATP luminescence, 48-72 h. AID 1345082; note: % is set by controls: 0 for no effect and ±100 for the full control effect; nearly all actives have a fitted effect of over 55% in size
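First NIH 3T3 cells are plated at 400 cells/well; next compound is pinned in; then plates incubate 48 or 72 hr at 37 °C; finally CellTiter-Glo is added and luminescence read after 10 min.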
NPR1 antag – human Npr1 receptor antagonism; HEK293 hNpr1 GloSensor cGMP, ANP-stimulated luminescence; Potency, µM (titrated, usually from 46.3 µM), inactives show at the highest dose activity change, negative = inhibition, most hits filed as inhibitors; 1.6% of 76,000 active; AID 1347048; calls by dose curve; note: % is set by controls: 0 for no effect and ±100 for the full control effect; nearly all actives have a fitted effect of over 60% in size
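Compound pre-incubated 30 min at room temperature on GloSensor-loaded HEK293 cells stably carrying hNpr1 and the pGS-40F cGMP biosensor. Stimulation uses hNppA at 0.1 nM final; luminescence is taken at baseline and 20 min post-agonist.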
GPT2 inhibitor – inhibitors of human GPT2 alanine aminotransferase. Potency, µM (doses to about 57.7 µM), for the others: at the top dose activity change, negative = inhibition, usual class: inhibitors. 0.25% of 100,000 active. Recombinant GPT2, coupled pyruvate oxidase/HRP Amplex Red fluorescence; note: % is set by controls: 0 for no effect and ±100 for the full control effect; nearly all actives have a fitted effect of over 60% in size
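GPT2 10ng/uL, a-KG 250uM, L-Ala 2mM, HEPES pH7.5 + 0.0001% Tween; 30 min RT. Then Amplex mix (PO/HRP/ThPP), 30 min RT dark, fluorescence. AOA 50uM used as positive control.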
FLuc inh – Photinus pyralis luciferase inhibition; P08659; 2.5% of 76,000 active; purified P. pyralis luciferase, luminescence, biochemical; Potency, µM (highest dose often 115 µM), hits mostly inhibitors; note: % is set by controls: 0 for no effect and ±100 for the full control effect; nearly all actives have a fitted effect of over 65% in size
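Purified P. pyralis luciferase (10nM final) in 50mM Tris acetate pH 7.5, 10mM Mg acetate, 0.01% Tween-20, 0.05% BSA with 10uM D-luciferin and 10uM ATP. Compounds titrated qHTS. Luminescence imaged on CCD.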
HEK293 tox – cytotoxic compounds in HEK 293 cells; HEK 293 viability, ATP luminescence (CellTiter-Glo), 48-72 h; Potency, µM (series often up to 115 µM), without a hit: at the top dose activity change, negative = cytotoxicity, most hits filed as inhibitors; 6.6% of 94,000 active; AID 1345083; note: % is set by controls: 0 for no effect and ±100 for the full control effect; nearly all actives have a fitted effect of over 60% in size
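Cytotoxicity was scored by loss of ATP-coupled luminescence (CellTiter-Glo) in HEK 293 cells. Compound treatment ran 48 or 72 hr at 37 degree Celsius, 5% CO2, 95% humidity.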
Npr1 antag conf – hNpr1 antagonism, confirmation assay | shares compounds with NPR1 antag | HEK293 hNpr1 cGMP GloSensor luminescence, ANP-stimulated | Potency, µM (top dose mostly 57.6 µM), without a hit: at the top dose activity change, negative = inhibition, actives largely listed as inhibitors | 76% of 1,400 active; calls by dose curve; note: nearly all actives have a fitted effect of over 70% in size
Npr2 selectivity – antagonizes human Npr2, subtype selectivity check; HEK293 hNpr2 GloSensor cGMP luminescence, CNP-stimulated; 67% of 1,400 active; Potency, µM (series often up to 57.6 µM), for the others: top-dose activity change, negative = inhibition, actives largely listed as inhibitors; shares compounds with NPR1 antag; calls by dose curve; note: nearly all actives have a fitted effect of over 70% in size
Target sequence (P20594 whole entry, looked up): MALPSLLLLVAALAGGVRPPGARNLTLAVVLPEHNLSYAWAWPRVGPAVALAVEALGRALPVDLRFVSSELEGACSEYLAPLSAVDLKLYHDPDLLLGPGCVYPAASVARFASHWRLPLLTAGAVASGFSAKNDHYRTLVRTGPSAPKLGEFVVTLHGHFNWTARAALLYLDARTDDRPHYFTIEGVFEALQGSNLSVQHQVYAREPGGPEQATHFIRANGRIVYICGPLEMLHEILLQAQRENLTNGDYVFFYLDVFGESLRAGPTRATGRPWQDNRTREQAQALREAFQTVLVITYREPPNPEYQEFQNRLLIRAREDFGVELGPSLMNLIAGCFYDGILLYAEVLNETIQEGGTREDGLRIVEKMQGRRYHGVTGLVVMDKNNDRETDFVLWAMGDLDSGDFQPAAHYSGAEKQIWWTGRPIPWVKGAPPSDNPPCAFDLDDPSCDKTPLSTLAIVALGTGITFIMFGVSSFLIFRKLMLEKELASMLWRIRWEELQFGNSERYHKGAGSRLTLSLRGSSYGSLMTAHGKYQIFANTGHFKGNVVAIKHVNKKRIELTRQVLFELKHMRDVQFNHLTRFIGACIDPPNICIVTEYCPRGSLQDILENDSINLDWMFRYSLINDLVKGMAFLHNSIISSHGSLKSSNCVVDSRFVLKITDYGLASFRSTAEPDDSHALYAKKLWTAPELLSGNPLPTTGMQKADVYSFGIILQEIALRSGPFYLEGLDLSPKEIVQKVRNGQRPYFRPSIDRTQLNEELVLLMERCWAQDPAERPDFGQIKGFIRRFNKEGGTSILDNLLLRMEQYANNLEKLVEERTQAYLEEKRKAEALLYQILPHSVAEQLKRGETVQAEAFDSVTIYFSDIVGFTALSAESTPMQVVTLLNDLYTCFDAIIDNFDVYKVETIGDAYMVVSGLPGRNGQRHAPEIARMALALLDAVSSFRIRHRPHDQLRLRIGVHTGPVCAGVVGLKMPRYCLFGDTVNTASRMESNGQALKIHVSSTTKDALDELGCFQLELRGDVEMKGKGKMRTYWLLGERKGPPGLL
FLuc inh counter – inhibits firefly luciferase, false Npr1 antagonist flag. purified FLuc enzyme, luminescence, Km substrate. 0.7% of 1,400 active. Potency, µM (highest dose often 57.6 µM), for inactives: at the highest dose activity change, negative = inhibition, hits mostly inhibitors. shares compounds with NPR1 antag; note: 0% is about no effect
GloSensor cGMP – counter-screen for Npr1 antagonists: GloSensor control cell line; shares compounds with NPR1 antag; HEK293 GloSensor cGMP, SNP-stimulated, luminescence; Potency, µM (series often up to 57.6 µM), for the others: at the highest dose activity change, negative = inhibition, hits mostly inhibitors; 69% of 1,400 active; calls by dose curve; note: % is set by controls: 0 for no effect and ±100 for the full control effect; nearly all actives have a fitted effect of over 70% in size
* = called active by the depositor; i = inactive; u = inconclusive; x = no result given; [ ] = dose if it differs, or a comment. Unless noted, calls come from the whole dose curve; as a rule, active = well fitted curve in the direction sought with a large enough effect; inconclusive = small, poorly fitted or top-dose-only effect, or another doubt; inactive = no such curve, though single readings can be large; an effect the other way counts as inactive or inconclusive. Potency is the fitted concentration of half-maximal effect.

SMILES	NIH3T3 tox	NPR1 antag	GPT2 inhibitor	FLuc inh	HEK293 tox	Npr1 antag conf	Npr2 selectivity	FLuc inh counter	GloSensor cGMP
Cc1cc(C)cc(-c2ccc(CN3CCCC(NC(=O)c4ccc(C(F)(F)F)cc4)C3)cc2)c1 (stereo not given)	-8%	x	4%	x	-5%	x	x	x	x
COc1ccc(-c2ccc(C(=O)NCC(F)F)cc2)nn1	-30%[138 µM]	x	x	x	u	x	x	x	x
Cc1cccc(CNC(=O)c2ccc(Cn3ccn4nc5c(c4c3=O)CCCC5)cc2)c1	u	-14%	3%	i	u	x	x	x	x
CN1CCC(C(=O)N2Cc3ccccc3CC3(CCCN3C)C2)CC1 (stereo not given)	i	x	i	x	i	x	x	x	x
CCn1ncc(N2CCCC(CC(=O)N3CCN(Cc4ccccc4)CC3)C2)cc1=O (stereo not given)	-20%	2%	-7%	i	-29%	x	x	x	x
O=C(CC1CCCCC1)N1CCC(Cc2nc(-c3ccc(F)cc3)no2)CC1	u	4µM*	3%	i	u	4.8µM*	5.4µM*	-1%	4.8µM*
N#Cc1ccc(C(=O)N2CCN(c3cc(-c4ccc(Cl)cc4)[nH]n3)CC2)cc1	u	6.3µM*	i	i	u	9.7µM*	11µM*	4%	6.9µM*
CN1C[C@@H](NC(=O)Nc2ccc(Cl)cc2)C[C@H]1c1nc(-c2ccc(F)cc2)no1	u	32µM*	-4%[88.5 µM]	i	32µM*	13µM*	20µM*	1%[86.2 µM]	13µM*
Cc1nc2c(NS(=O)(=O)c3cccc(C#N)c3)cccn2n1	-20%	1%	i	i	0%	x	x	x	x
COc1ccc(Cl)cc1C(=O)N1CCN(C(=O)c2nnn3c2COC(c2ccccc2)C3)CC1 (stereo not given)	u	u	i	i	u	u	u	2%	-25%
O=C(N1CCOCC1)N1C2CCC1CN(c1ccc(C(F)(F)F)cc1)C2	14µM*	x	-1%	x	u	22µM*	22µM*	5%	19µM*
Cc1ccc2c(c1)nc1n2[C@@H](CNCc2ccccc2)COC1	112µM*	u	-5%[88.5 µM]	i	u	35µM*	u	-2%[86.2 µM]	u
CC1Oc2ccc(NC(=O)c3ccc(F)cc3)cc2CN(Cc2ccc3c(c2)OCO3)C1=O (stereo not given)	u	u	-7%	i	u	24µM*	u	1%	31µM*
CCC(=O)N1C[C@@H](Oc2ccccc2)C[C@@H]1C(=O)NCCOC	2%	6%	i	i	0%	x	x	x	x
CC(C)(C)C1CCC2(CC1)NC(=O)N(CC(=O)Nc1cccc(C#N)c1)C2=O (stereo not given)	i	2%	-13%	i	7%	x	x	x	x
O=C(Nc1cccc(Cl)c1)c1nc2sccn2c1-c1ccc(C(F)(F)F)cc1	-21%	x	u	x	-12%	x	x	x	x
COc1ccc(NC(=O)O[C@@H]2CO[C@H]3[C@@H]2OC[C@@H]3NC(=S)Nc2ccc(Cl)cc2)cc1	u	13µM*	2%	i	45µM*	24µM*	u	1%	24µM*
CN(C)c1ccc(CN[C@H]2CO[C@H]3[C@@H]2OC[C@H]3OC(=O)Nc2ccc(Oc3ccccc3)cc2)cc1	u	u	-13%	i	u	u	u	-13%	22µM*
COc1cccc(-c2cccc(C(=O)N3CCN(C(=O)c4ccc(C)cc4)CC3)c2)c1	u	x	-8%	x	u	x	x	x	x
O=C(C1CC1)N1CCC(Cc2nc(-c3ccc(F)cc3)no2)CC1	u	u	-2%	i	u	x	x	x	x
Cc1c(CN(C)c2cc(C3CC(O)C3)nc(N)n2)[nH]c2ccccc12 (stereo not given)	u	0.63µM*	i	i	-93%	0.43µM*	0.86µM*	1%	0.43µM*
Cc1cc(CNC(=O)c2cc(C(=O)NCc3ccc(F)c(C)c3)ncn2)ccc1F	x	x	5%	x	x	x	x	x	x
COc1cccc(CC(=O)N2CCCn3nc(C)c(-c4ccccc4Oc4ccccc4)c32)c1	u	u	u	i	45µM*	u	19µM*	1%	-17%
COc1ccc(Nc2ccnc(N3CCC(NC(=O)NC4CCCC4)CC3)n2)cc1	u	x	1%	x	u	x	x	x	x
CSc1nccc(N2CCC3(CC2)CC(=O)N(CC(C)C)C3)n1	u	7.1µM*	-29%	i	u	6.9µM*	11µM*	-1%	5.4µM*
SMILES	NIH3T3 tox	NPR1 antag	GPT2 inhibitor	FLuc inh	HEK293 tox	Npr1 antag conf	Npr2 selectivity	FLuc inh counter	GloSensor cGMP
Cc1[nH]c(C)c(Cl)c(=O)c1Cl	x	x	i	x	x	x	x	x	x
COc1ccc2nc3n(c2c1)[C@@H](CNCc1ccc(C(F)(F)F)cc1)COC3	u	35µM*	u	i	u	31µM*	35µM*	-2%[86.2 µM]	28µM*
COc1ccc(C2Cn3nnc(-c4noc(C5CCCCC5)n4)c3CO2)cc1 (stereo not given)	i	-1%	-7%	i	10%	u	u	1%	-5%
O=C1c2ccccc2CN1C1CCN(Cc2ccc(C(F)(F)F)cc2)CC1	u	x	i	x	u	22µM*	24µM*	0%	19µM*
Cc1cc(Cl)ccc1-c1ccc(CNC2CN(C(=O)OC(C)(C)C)C2)cc1	u	x	1%	x	u	22µM*	22µM*	-1%	19µM*
Cc1cn2nc(C(=O)Nc3ccc4c(c3)OCO4)cc2c(N2CCCC2)n1	0%	-17%	i	u	-2%	x	x	x	x
COCCC(=O)N1CCCC(Cc2nc(C3CCOCC3)no2)C1 (stereo not given)	i	-18%	-15%	i	3%	-7%	1%	1%	2%
